Experimental findings from PubChem BioAssay (NCI) are described below.

The panel holds about 79,000 compounds, 15% with a hit somewhere; the sample as a whole holds those more often. Unmarked numbers belong to inactive results. The source made the active and inactive calls. No stated cut-off is given here; in the data, active means growth inhibition above about 70%; inactive means the rest.

Test [1] in a line: NCI Yeast Anticancer Drug Screen. Data for the rad50 strain (AID 155).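 Further: 0% = growth of vehicle-only cultures of the same strain.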 The following applies: S. cerevisiae rad50 strain growth inhibition; at 50.0 µM; stronger effect = higher value. The method, boiled down:
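DNA repair mutant yeast, compound exposure, growth read-out; inhibition is taken relative to vehicle.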

Test [2] can be described thus: NCI Yeast Anticancer Drug Screen. Data for the mec2-1 strain (AID 157). Particulars: S. cerevisiae mec2-1 strain, at 50.0 µM, stronger effect = higher value. In short, it runs like this:
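Each compound was tested on mec2-1 yeast, a strain altered in DNA damage repair or cell cycle control. Growth inhibition is reported relative to vehicle.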

Test [3] can be described thus: NCI Yeast Anticancer Drug Screen. Data for the sgs1 mgt1 strain (AID 161).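 Further: 0% = growth of cultures given vehicle only.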 Particulars: S. cerevisiae sgs1 mgt1 strain, at 50.0 µM, stronger effect = higher value. The method, boiled down: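 Read-out: growth inhibition vs vehicle controls. Cells: mutant yeast strain deficient in DNA damage repair.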
A short description of test [4]: NCI Yeast Anticancer Drug Screen. Data for the cln2 rad14 strain (AID 165).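 Further: 0% = growth equal to vehicle treated cultures.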 Particulars: S. cerevisiae cln2 rad14 strain, at 50.0 µM, stronger effect = higher value. The method, boiled down:
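Test compounds were added to cln2 rad14 yeast cultures; inhibition of growth was then determined by comparison with vehicle treatment.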

A short description of test [5]: NCI Yeast Anticancer Drug Screen. Data for the bub3 strain (AID 167). The following applies: S. cerevisiae bub3 mutant strain, at 50.0 µM, stronger effect = higher value. In short, it runs like this: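 In this screen, a yeast mutant lacking normal mitotic checkpoint function is challenged with compound. Relative growth versus vehicle gives the inhibition value.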
Test [6] in a line: NCI Yeast Anticancer Drug Screen. Data for the mlh1 rad18 strain (AID 175). The following applies: S. cerevisiae mlh1 rad18 strain growth inhibition; at 50.0 µM; stronger effect = higher value. In short, it runs like this:
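Inhibition values reflect reduced growth of mutant yeast versus vehicle-treated controls following compound exposure; the mutations affect DNA damage repair.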

Consider `c1cc2cc(C3=NCCN3)[nH]c2cc1C1=NCCN1`, for which the growth inhibition in test [1] was 12.8%; in test [2], 35.4%; in test [3], 29.1%; in test [4] it was 43.5%; in test [5] it was 18.6%; in test [6] it was 26.2%.

Turning to `CCCCCCCOC(=O)C(CC)CC`, the growth inhibition in test [1] was 6.8%; in test [2] it was -6.45%; in test [3], 5.45%; in test [4], 2.85%; in test [5], 2.65%; in test [6], 6.45%.

Take `C=CCC12CC(COc3ccccc3C(N)=O)OC1=Nc1ccccc1NC2=O` (stereo not drawn): the growth inhibition was 0.55% in test [1]; 0.25% in test [2]; -27.6% in test [3]; -1.8% in test [4]; 0.8% in test [5]; -5.05% in test [6].

Turning to `OC1[C@H](O)CN(OCc2ccccc2)C[C@@H]1O` (stereo partly drawn), the growth inhibition in test [1] was -13.9%; in test [2], -2.4%; in test [3] it was -15.1%; in test [4], -20.4%; in test [5] it was 7.85%; in test [6], -18.4%.

In the case of `O=S1(=O)CCCC1C(O)c1ccccc1` (stereo not drawn), the growth inhibition is 13.8% in test [1]; -5.75% in test [2]; -8.85% in test [3]; -60.2% in test [4]; 1.55% in test [5]; -15.1% in test [6].

In the case of `COc1ccc(/C=C(\C#N)c2ccccc2NC(C)=O)cc1`, the growth inhibition in test [1] was 6.9%; in test [2] it was 7.4%; in test [3] it was -2.95%; in test [4], -42.8%; in test [5], -10.5%; in test [6], 19.8%.

In the case of `COC(=O)C(Cc1ccc2c(c1)OCO2)(NC(=O)c1ccccc1)P(=O)(OC)OC` (stereo not drawn), the growth inhibition in test [1] was -30.5%; in test [2], 1.05%; in test [3], -8.6%; in test [4], 16.8%; in test [5] it was -25.1%; in test [6], -32.5%.

For the molecule `CCOC(=O)c1ccc(N[C@@H]2c3cc4c(cc3C(c3cc(OC)c(O)c(OC)c3)[C@H]3C(=O)OCC32)OCO4)cc1` (stereo partly drawn), the growth inhibition was 85.6% (active) in test [1]; 91.7% (active) in test [2]; 89.2% (active) in test [3]; 87.5% (active) in test [4]; 88% (active) in test [5]; 88.8% (active) in test [6].

For the molecule `O=C(O)CCNc1cccs1`, the growth inhibition is -19.6% in test [1]; -1.75% in test [2]; -26.5% in test [3]; -63.8% in test [4]; -4.85% in test [5]; -19.9% in test [6].

On to `O=S(=O)(O)c1ccc(O)c2ncccc12`, for which the growth inhibition in test [1] is 20.2%; in test [2], 16.4%; in test [3] it was 23.6%; in test [4], 21.4%; in test [5] it was 12.1%; in test [6], 25.9%.

`COc1ccc(/C=C2\CCC/C(=C\c3ccc(O)c(CN4CCCCC4)c3)C2=O)cc1`: the growth inhibition in test [1] was 89.2% (active); in test [2], 85.5% (active); in test [3], 91.2% (active); in test [4], 83% (active); in test [5], 89.1% (active); in test [6], 91.2% (active).

In the case of `CCOC(=O)C(=O)N=Nc1nc2c(O)c3ccccc3c(O)c2s1`, the growth inhibition in test [1] was 78.2% (active); in test [2], 87.8% (active); in test [3] it was 83% (active); in test [4] it was 45.8%; in test [5], 89.2% (active); in test [6] it was 58.5%.

In the case of `CC(C)(C)C(=O)/C=C(\OB(F)F)C(C)(C)C`, the growth inhibition in test [1] is 2.25%; in test [2] it was -5.2%; in test [3], -9.15%; in test [4], 26.9%; in test [5], -15.8%; in test [6], 5.25%.

Consider `CC1OC(OC2CCC3(C)C(CCC4C3CC(O)C3(C)C(C5=CC(=O)OC5)CCC43O)C2)CC(O)C1OC1CC(O)C(OC2CC(O)C(OC3OC(CO)C(O)C(O)C3O)C(C)O2)C(C)O1` (stereo not drawn), for which the growth inhibition was 16.4% in test [1]; -7.7% in test [2]; -0.4% in test [3]; 4.35% in test [4]; 10.6% in test [5]; 20.1% in test [6].

Take `O=C(Nc1ccc2c(c1)Cc1cccc(F)c1-2)C(F)(F)F`: the growth inhibition in test [1] is 4.7%; in test [2], -1.45%; in test [3] it was 2.9%; in test [4], -1.5%; in test [5] it was 36.7%; in test [6], 7.3%.

In the case of `O=c1c2ccccc2oc2cc([N+](=O)[O-])cc([N+](=O)[O-])c12`, the growth inhibition is -15.9% in test [1]; -16.2% in test [2]; -14.4% in test [3]; 38.4% in test [4]; 0.9% in test [5]; -60.6% in test [6].

For the molecule `CC1C2CC(CC(=O)N2)C1(C)C` (stereo not drawn), the growth inhibition in test [1] is 15.6%; in test [2] it was 21.6%; in test [3] it was 21.7%; in test [4] it was 15.1%; in test [5], 11.2%; in test [6], 13.6%.

For `CC(NC(=O)C(Cc1ccc(OC(=O)c2ccccc2)cc1)NC(=O)OC(C)(C)C)C(=O)NCC(=O)NC(Cc1ccccc1)NC(=O)OCc1ccccc1` (stereo not drawn), the growth inhibition in test [1] is -11.7%; in test [2], -24.6%; in test [3], -27.7%; in test [4], 7.35%; in test [5], -25.4%; in test [6] it was -8.95%.
